The structures appear in SMILES notation. The campaign covered roughly 320,000 compounds. About 8,000 (2.5%) were called active. This excerpt belongs to a sample that is enriched for actives. Unmarked numbers belong to inactive results. Rule as the data show it: active = activation above about 47%; inactive = the rest.

For the test, the target named is Aryl hydrocarbon receptor (Homo sapiens) (UniProt P35869). The experiment in a line: AHR activators, primary screen, cell-based, luminescence, luciferase reporter, human (AID 2796).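 Also: 0% = vehicle wells and 100% = reference agonist.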 The settings on record: AHR-responsive luciferase reporter cells, at 5 µM, stronger effect = higher value. (In a reporter assay the amount or activity of a reporter protein is the signal.)
Sequence of Aryl hydrocarbon receptor (Homo sapiens) (P35869 whole entry, looked up): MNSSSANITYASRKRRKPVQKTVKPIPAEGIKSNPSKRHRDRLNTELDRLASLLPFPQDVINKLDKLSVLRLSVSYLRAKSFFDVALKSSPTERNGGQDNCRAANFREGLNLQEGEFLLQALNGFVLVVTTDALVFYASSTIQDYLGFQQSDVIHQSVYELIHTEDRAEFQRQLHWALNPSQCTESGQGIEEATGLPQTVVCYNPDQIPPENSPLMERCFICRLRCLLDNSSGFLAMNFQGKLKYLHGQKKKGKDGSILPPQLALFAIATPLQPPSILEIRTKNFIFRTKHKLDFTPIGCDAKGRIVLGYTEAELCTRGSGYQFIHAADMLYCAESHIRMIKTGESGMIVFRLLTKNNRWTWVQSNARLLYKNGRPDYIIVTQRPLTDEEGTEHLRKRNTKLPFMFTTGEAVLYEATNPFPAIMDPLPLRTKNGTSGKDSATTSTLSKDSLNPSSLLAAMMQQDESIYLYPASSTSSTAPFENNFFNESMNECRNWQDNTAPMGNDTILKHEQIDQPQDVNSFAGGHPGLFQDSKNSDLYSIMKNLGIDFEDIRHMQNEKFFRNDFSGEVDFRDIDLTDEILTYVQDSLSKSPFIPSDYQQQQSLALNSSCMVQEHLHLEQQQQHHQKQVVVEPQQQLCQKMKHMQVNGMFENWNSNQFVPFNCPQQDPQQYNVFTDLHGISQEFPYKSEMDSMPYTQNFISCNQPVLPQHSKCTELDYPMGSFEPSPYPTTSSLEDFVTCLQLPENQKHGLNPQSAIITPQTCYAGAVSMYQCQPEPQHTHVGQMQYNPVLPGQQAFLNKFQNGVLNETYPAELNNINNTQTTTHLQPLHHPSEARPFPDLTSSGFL
Take `COc1ccc(CCNc2nc(C)cc(C)n2)cc1OC`: the activation is 4.65%.
On to `Cc1ccc(N=Cc2c(O)cc(C)oc2=O)c(C)c1`, for which the activation is -0.65%.
For `CSc1ccc(C#N)cc1NC(=O)c1cccc(Cl)c1`, the activation is 58.8% (active).
To `COc1cc(OC)cc(-c2nc3ccccc3c(=O)n2NC(=O)c2cccnc2Cl)c1` belongs 4.93%.
To `Cc1cc(F)ccc1S(=O)(=O)Nc1ccc(C(=O)N(C)Cc2ccco2)cc1` belongs -1.13%; to `O=C(NCc1ccco1)c1cccn2c(=O)c3c4c(sc3nc12)CCCC4`, 48.2% (active); to `Cn1c2ccccc2n2c(=O)c(=O)n(CC(=O)c3ccc(F)cc3)nc12`, 0.34%.
As to `CCOC(=O)c1nnn(-c2nonc2-n2cccc2)c1CN1CCC(C(=O)OCC)CC1`, the activation was 0.56%.
Regarding `COc1ccc(OC)c(-n2cc3c(=O)n(C)c(=O)n(C)c3c2)c1`, the activation was 64.9% (active).
To `O=C(O)c1cccc2c1C(=O)N(C1CCCC1)C2` belongs -3.11%; to `CCn1c(CSc2ncccn2)nnc1SCC(=O)N1c2ccccc2CC1C` (centres undefined), -1.92%.
To `CCOc1ccccc1NC(=O)Nc1cc(OC)ccc1OC` belongs 71% (active).
With `Cc1ccc(C(=O)OCC(=O)N2CC(C)CC(C)C2)cc1S(=O)(=O)N1CCCCC1` (centres undefined), the activation is 0.38%.
The figure for `COc1ccc(NS(=O)(=O)c2ccc(NC(=O)c3ccc(N(C)S(C)(=O)=O)cc3)cc2)cc1` is -0.42%; for `CC(C)NC(=O)COCc1cc(-c2ccc3c(c2)OCO3)on1` it is 14.2%; for `CCN(CC(=O)Nc1ccc(OC)cc1)C(=O)CSCc1ccc(C)cc1` it is 0.1%.
The figure for `CC1Cc2ccccc2N1C(=O)CSc1nnc(-c2ccc(S(=O)(=O)N3CCCC3)cc2)n1C` (centres undefined) is 1.18%; for `COc1c(Cl)cc(C(=O)Nc2ccc(Cl)cn2)cc1Cl` it is 67.2% (active); for `CCn1c2ccccc2c2cc(NC(=S)N3CCOCC3)ccc21` it is 46%.
To `COc1ccc2cc(C(=O)O)n(CC(=O)c3ccccc3)c2c1` belongs 18.9%; to `CC(=O)Nc1nc(N(C)C)nc(N(C)C)n1`, -2.86%; to `CCC1C(=O)c2ccccc2N(C)C1=O` (centres undefined), 9.44%.
Regarding `C#CCSc1nnc(-c2sc3ccccc3c2Cl)o1`, the activation was 89.2% (active).
The figure for `O=C(NCC#CCSc1nnc(-c2cccc3ccccc23)o1)c1cccs1` is -2.43%.
On to `O=C(Nc1cccc(Br)c1)c1ccc2snnc2c1`, for which the activation was 106% (active).
The figure for `Nc1cccc(-c2cc(-c3ccccc3)nc(-c3cccc(N)c3)n2)c1` is 27.6%; for `COc1ccccc1N1CCN(C(=O)c2cc3c(-c4ccc(Cl)cc4)nn(C)c3s2)CC1` it is 121% (active); for `C/C(=N\NC(=O)c1ccc2ccccc2c1)c1cccnc1` it is 32.5%.
The figure for `Cc1ccsc1C(=O)OCC(=O)Nc1cccc(F)c1` is -0.75%; for `Nc1ccccc1/C=N\N=C/c1ccccc1N` it is 38.4%.
To `Cc1cc(NC(=O)/C=C/C(=O)N(c2ccccc2C)C(C(=O)NC2CCCC2)c2ccc(F)cc2)no1` (centres undefined) belongs 6.2%; to `COCCSc1nnc(NC(=O)c2cc(OC)c(OC)cc2[N+](=O)[O-])s1`, 1.43%; to `COc1ccccc1C(=O)NCC(=O)OCC(=O)NNC(=O)c1ccc(Br)cc1`, 0.52%.
In the case of `O=C(Nc1cccc2c1N(C(=O)c1ccco1)CCC2)c1ccco1`, the activation is 2.88%.
The figure for `c1csc(CN2CCN(Cc3cccs3)C2c2cccs2)c1` is -2.12%.
The figure for `COc1cccc(OC)c1C(=O)Nc1c(C(=O)N2CCN(c3ccccn3)CC2)oc2ccccc12` is -3.46%; for `Cc1[nH]nc(SCC(=O)NCC(C)C)c1[N+](=O)[O-]` it is -0.18%; for `CSCCC(Nc1ccc(S(=O)(=O)N2CCOCC2)cc1[N+](=O)[O-])C(=O)OCC(=O)N(C(C)C)C(C)C` (centres undefined) it is -0.88%.
Turning to `Cc1ccc(CNC(=O)CC2Sc3ccccc3NC2=O)cc1` (centres undefined), the activation was 4%.
The figure for `Cc1ccc2[nH]c(=O)c(CN(CC3COCCO3)C(=O)Nc3ccccc3C)cc2c1` (centres undefined) is 9.5%.
To `NC(=O)c1c(Nc2nc3c(F)cccc3s2)sc2c1CCCC2` belongs 52.5% (active); to `COc1ccc(Cc2nnc(SCC(=O)Nc3ccc(C)c(Cl)c3)[nH]c2=O)cc1`, -0.12%.
To `O=c1c(-c2ccc(Cl)cc2)[n+]([O-])c2ccccc2n1OCc1nc2ccccc2[nH]1` belongs 24.5%; to `Cc1noc(C)c1NC(=O)Nc1ccc2c(c1)C(=O)N([C@H](C)CO)C[C@H](C)[C@@H](CN(C)C(=O)Nc1ccc(C(F)(F)F)cc1)O2`, 3.05%; to `CCN(CC)C(=O)Oc1ccc(Br)cc1C(=O)Nc1ccc(F)c(Cl)c1`, 86.6% (active).
Turning to `c1ccc(NCc2cccc3ccccc23)nc1`, the activation is 67.9% (active).
To `CCc1nn(-c2cc(Oc3cccc4ccccc34)nc(-c3ccccc3)n2)c(N)c1C#N` belongs 10.9%.
To `CCOC(=O)c1cccc(NC(=O)C2CCN(c3ncnc4c3nc3n4CCCCC3)CC2)c1` belongs 2.44%; to `Cn1c(C(=O)NCCc2ccsc2)cc2c(=O)n(C)c3ccccc3c21`, 86.4% (active); to `CS(=O)(=O)c1ccc2nnn(OCC(=O)Nc3cccc(C#N)c3)c2c1`, 5.17%.
The figure for `O=C(COC(=O)/C=C/c1cccc(Cl)c1)NCc1cccs1` is 1.89%; for `Cc1nnc(C)c2c(C)n(N)c(C)c12` it is -0.81%.
For the compound `O=C1NC[C@@H](Cc2ccc(O)cc2)N(CCc2cccc(F)c2)C1=O`, the activation is -0.45%.
As to `O=C(Nc1nnc(COc2ccccc2)s1)Nc1ccccc1F`, the activation was 10.9%.
The figure for `C=CCNC(=O)c1ccc2c3n(nc2c1)-c1ccc(C)cc1CO3` is -9.75%; for `CCCNC(=O)c1cnc(-c2ccccc2)nc1-c1ccccc1` it is 3.22%; for `COc1ccc(C)cc1-n1nnnc1SCc1nc2ccccc2c(=O)[nH]1` it is 24.9%.
To `O=C(Nc1ccccc1Cl)N1CCN(c2ccc3nncn3n2)CC1` belongs -1.87%; to `CN(C)c1ccc(NC(=O)CN2C3CCCC2CC(NC(=O)c2ccccc2)C3)cc1` (centres undefined), 7.23%; to `O=C(CN1CCN(c2nc(-c3ccccc3)cs2)CC1)NCc1ccc2c(c1)OCO2`, 0.54%.
On to `Cc1nc(-c2ccccc2)cn2c1nc1ccccc12`, for which the activation was 77% (active).
To `COCCN(CCOC)S(=O)(=O)NC[C@H]1O[C@@H](n2cnc3c(N)ncnc32)[C@H](O)[C@@H]1O` belongs 0.98%.
The figure for `COc1cccc(NC(=O)Cn2cnc3sc(C)c(S(=O)(=O)N4CCN(C)CC4)c3c2=O)c1` is 3.14%; for `O=C1c2ccccc2C(=O)N1c1cccc2ccccc12` it is 0.6%; for `O=C(Nc1nnc(-c2ccccc2)o1)c1cc(-c2cccs2)nc2ccccc12` it is 5.25%.
The figure for `O=C(CSc1nccc(=O)[nH]1)Nc1ccc(N2CCOCC2)c(Cl)c1` is 0.92%; for `CSc1ncccc1C(=O)Nc1ccc2c(c1)OCO2` it is 32.3%; for `Cc1nc(-c2ccc(Cl)cc2)sc1C(=O)CBr` it is 54.9% (active).
In the case of `COc1ccc(/C=C(\NC(=O)c2ccc(OC)c(OC)c2)C(=O)NCCc2c[nH]c3ccccc23)cc1`, the activation was 13.8%.
The figure for `Cc1ccc2nc(-c3ccccn3)cc(C(=O)Nc3ccc4c(c3)OCO4)c2c1` is 47.8% (active); for `O=C(NCc1cccc(Cl)c1)C1CCC(=O)N(C2CC2)C1` (centres undefined) it is 7.52%.
The figure for `COc1ccc(C(C(O)C(=O)c2c[nH]c3ccccc23)N2CCN(c3ccccc3)CC2)cc1` (centres undefined) is 12.8%; for `c1ccc(C2=Nc3cccc4cccc(c34)N2)cc1` it is 19.3%; for `CC(Sc1sc(=S)sc1SC(C)C(=O)O)C(=O)O` (centres undefined) it is 4.16%.
To `CCOC(=O)C1CCN(C(=O)CN2C(=O)NC(C)(c3ccc4cc(OC)ccc4c3)C2=O)CC1` (centres undefined) belongs 0.29%.
In the case of `Cc1cc(=O)oc2c1c(C)nn2-c1ccc(Cl)cc1`, the activation was 58% (active).
The figure for `O=C(COc1ccc(F)cc1Br)NCC1COc2ccccc2O1` (centres undefined) is 2.44%.
To `O=c1cc(Cn2nnc(-c3ccc(Cl)cc3)n2)nc2sccn12` belongs 3.29%; to `CCCCNC(=O)C1CCCNC1=O` (centres undefined), -1.12%; to `CCOC(=O)CCc1c(C)c(C#N)c2[nH]c3ccccc3n2c1=O`, 4.77%.
To `CCc1ccc(N(C(=O)c2csnn2)C(C(=O)NC2CCCCC2)c2ccncc2)cc1` (centres undefined) belongs 3.1%; to `O=C(c1cc(C(=O)N2CCN(c3ccc(F)cc3)CC2)cc([N+](=O)[O-])c1)N1CCN(c2ccc(F)cc2)CC1`, 3.86%.
As for `Cc1ccnc(-n2sc3ccccc3c2=O)n1`, the activation was 98.3% (active).
The figure for `COc1ccc2ccccc2c1/C=N/NC(=O)c1cc(C)[nH]n1` is 39%; for `Cc1cccc(-c2nc3ccccc3c(=O)n2NC(=O)Cc2ccc(Cl)cc2)c1` it is -0.38%; for `Cc1ccc(NS(=O)(=O)c2c(C)[nH]c(=O)[nH]c2=O)cc1C` it is -2.23%.
To `O=C(Cc1cccs1)Nc1ccc([N+](=O)[O-])cc1` belongs 0.97%.
To `Cc1nn(-c2cc(Cl)ccc2N)c(=O)c2ccccc12` belongs 0.58%.
`O=C(Cc1nc2ccccc2[nH]c1=O)c1ccc(Cl)cc1`: the activation is 57.9% (active).
The figure for `CN(CC(=O)NCCc1ccc(S(N)(=O)=O)cc1)CC(=O)Nc1ccc(F)c(F)c1F` is 1.42%; for `COc1ccc2nc(NC(=O)NC3CCCCC3)sc2c1` it is 5.23%; for `COc1ccc(Cl)cc1-n1c(=S)sc2c(=O)n(-c3ccc(F)cc3)c(SCC(=O)O)nc21` it is 3.11%.
To `NS(=O)(=O)c1ccc(N=Nc2c(O)[nH]c3ccc(Br)cc23)cc1` belongs -10.5%.
As to `CN1C(=O)/C(=C\c2cc(Br)cs2)c2ccccc21`, the activation is 62.1% (active).
The figure for `Cn1ncc(Br)c1C(=O)NCc1cccs1` is -1.33%.
The figure for `O=C(Nc1cnccn1)c1cccnc1` is 0.46%; for `O=C(CC12CC3CC(CC(C3)C1)C2)Nc1ccc2c(c1)COC2=O` it is 0.6%.
The figure for `Nc1nonc1-n1nnc(C(=O)N/N=C/c2c[nH]c3ccccc23)c1-c1ccccc1` is 15.2%.
As to `CCCCC(=O)Nc1ccc(C(=O)Nc2cc(C(F)(F)F)ccc2Cl)cc1`, the activation is 140% (active).

(Values after PubChem BioAssay AID2796 (The Scripps Research Institute Molecular Screening Center, 2010).)
